The nature of assay [1]: NCI Yeast Anticancer Drug Screen. Data for the rad50 strain (AID 155).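 Note: 0% = growth of vehicle-only cultures of the same strain.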 The following applies: S. cerevisiae rad50 strain growth inhibition; at 50.0 µM; hits give high values. Summed up:
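Yeast carrying a defined DNA repair defect were exposed to test compounds, and growth was compared with vehicle-treated controls to give percent inhibition.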

A short description of assay [2]: NCI Yeast Anticancer Drug Screen. Data for the mec2-1 strain (AID 157). The following applies: S. cerevisiae mec2-1 strain, at 50.0 µM, hits give high values. Summed up:
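Compounds were applied to mec2-1 yeast cells. Their growth was then compared with that of vehicle-treated cultures to give growth inhibition.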

Assay [3] in a line: NCI Yeast Anticancer Drug Screen. Data for the sgs1 mgt1 strain (AID 161).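 Note: 0% = growth of cultures given vehicle only.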 The following applies: S. cerevisiae sgs1 mgt1 strain, at 50.0 µM, hits give high values. The method in brief:
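This yeast growth screen uses a strain with defined DNA-repair lesions; compound-treated growth is compared with vehicle-treated growth.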

Assay [4] can be described thus: NCI Yeast Anticancer Drug Screen. Data for the cln2 rad14 strain (AID 165).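 Note: 0% = growth equal to vehicle treated cultures.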 The following applies: S. cerevisiae cln2 rad14 strain, at 50.0 µM, hits give high values. Summed up:
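Strain: cln2 rad14 yeast, altered in cell cycle control and DNA damage repair. Read-out: growth inhibition vs vehicle.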

The nature of assay [5]: NCI Yeast Anticancer Drug Screen. Data for the bub3 strain (AID 167). The following applies: S. cerevisiae bub3 mutant strain, at 50.0 µM, hits give high values. Summed up: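 Compounds were applied to a genetically altered yeast strain carrying a cell-cycle control defect. Growth inhibition was scored against vehicle-treated controls.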
Assay [6] in a line: NCI Yeast Anticancer Drug Screen. Data for the mlh1 rad18 strain (AID 175). The following applies: S. cerevisiae mlh1 rad18 strain growth inhibition; at 50.0 µM; hits give high values. The method in brief:
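A repair-deficient yeast strain is exposed to test compound, and growth is scored relative to vehicle-treated controls.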

We go through 20 molecules from PubChem BioAssay (NCI).

Compounds without any hit were thinned out: in the full panel of roughly 79,000, 15% have a hit. A number with no mark means an inactive call. Calls of active or inactive are those of the source. Cut-off read from the data, not from the text of the source: active = growth inhibition above about 70%; inactive = the rest. Where a SMILES comes first, the peptide text is derived from it. Bridges are numbered along the chain shown (N, C = ends). Roman numbers before positions name the chains, in order.

Turning to `Cc1ccc(S(=O)c2ccccc2C(O)(C(F)(F)F)C(F)(F)F)cc1` (stereo not given), the growth inhibition is 76.2% (active) in assay [1]; 75.8% (active) in assay [2]; 74.6% (active) in assay [3]; 59.6% in assay [4]; 52.1% in assay [5]; 75.7% (active) in assay [6].
Turning to `CCn1c(=O)c(C#N)c2n(CC)c3cc(C)c(C)cc3n2c1=O`, the growth inhibition in assay [1] was -13.5%; in assay [2], -2.9%; in assay [3], -11%; in assay [4], -24.2%; in assay [5], -31.3%; in assay [6] it was -20.4%.
Take `Cc1cc([N+](=O)[O-])ccn1`: the growth inhibition in assay [1] was -15.2%; in assay [2] it was 1.1%; in assay [3], -18.1%; in assay [4] it was -4.5%; in assay [5], -6.15%; in assay [6], -9.9%.
As for `COc1cc(C(=O)CCC(=O)O)c(OC)c(CBr)c1CBr`, the growth inhibition is -20.3% in assay [1]; -0.4% in assay [2]; -2.7% in assay [3]; -23.8% in assay [4]; -2.15% in assay [5]; -13.8% in assay [6].
`O=C(CCBr)NC(=O)OC/C=C\c1ccccc1`: the growth inhibition was 7.7% in assay [1]; 34.8% in assay [2]; 12.2% in assay [3]; 8% in assay [4]; 5.1% in assay [5]; 15.2% in assay [6].
Turning to `CC(C)CC(NC(=O)C(N)CSSCC(N)C(=O)NC(CC(C)C)C(=O)O)C(=O)O` (stereo not drawn) (I: H-Cys-Leu-OH / II: H-Cys-Leu-OH; disulfide I:1-II:1; configuration not given here), the growth inhibition in assay [1] was -10.6%; in assay [2] it was -6.85%; in assay [3], -9.8%; in assay [4], -23.1%; in assay [5] it was -1.25%; in assay [6], -6.9%.
As to `COc1nc(NC2OC(CO)C(O)C(O)C2O)c(C(C)=O)c(=O)n1C` (stereo not given), the growth inhibition is 12.2% in assay [1]; 2.25% in assay [2]; 24.1% in assay [3]; 15.2% in assay [4]; -6.25% in assay [5]; 12.5% in assay [6].
As for `CCCC(=O)C(N)CC(C)C` (stereo not given), the growth inhibition in assay [1] was -8.2%; in assay [2] it was 5.4%; in assay [3] it was 10.6%; in assay [4], 1.15%; in assay [5], 2.45%; in assay [6], -4.15%.
Regarding `CCCCOc1ccc([N+](=O)[O-])cn1`, the growth inhibition was 20.8% in assay [1]; -14.6% in assay [2]; 3.15% in assay [3]; 26.1% in assay [4]; -7.6% in assay [5]; 9.15% in assay [6].
Take `CC(C(=O)C(=O)Nc1ccc(Cl)cc1)C(=O)c1ccc(Cl)cc1` (stereo not given): the growth inhibition in assay [1] is 1.25%; in assay [2] it was -7.15%; in assay [3], -2.85%; in assay [4], -14.9%; in assay [5], 5.15%; in assay [6], -17.3%.
Turning to `CSc1nc2c(c(O)c(C)c(=O)n2C2OCC(OC(C)=O)C(OC(C)=O)C2OC(C)=O)c(=O)n1C` (stereo not given), the growth inhibition in assay [1] was 10.6%; in assay [2], -26.5%; in assay [3], -15.7%; in assay [4] it was 2.9%; in assay [5], 2.2%; in assay [6], -1.3%.
`CC(C(/C=N/NC(N)=S)=N/NC(N)=S)N1C(=O)c2ccccc2C1=O` (stereo not given): the growth inhibition in assay [1] was 3.75%; in assay [2] it was -11.2%; in assay [3] it was -16.9%; in assay [4], -5.1%; in assay [5], 2.45%; in assay [6], 23.9%.
With `C[N+](C)(CCNCC(N)=O)CC(N)=O`, the growth inhibition was -17.6% in assay [1]; -4.2% in assay [2]; -19.1% in assay [3]; -9.95% in assay [4]; 5.15% in assay [5]; -1.5% in assay [6].
Regarding `O=C1CC2(CCCC2)C(=O)N1c1cccc([N+](=O)[O-])c1`, the growth inhibition is 10.8% in assay [1]; 5% in assay [2]; 17.4% in assay [3]; 11% in assay [4]; 11.7% in assay [5]; -4.85% in assay [6].
Regarding `CCN(CC)C(CC(=O)c1ccccc1)C(=O)c1ccccc1` (stereo not given), the growth inhibition in assay [1] is 23.9%; in assay [2] it was 16.5%; in assay [3] it was 13.2%; in assay [4] it was -10%; in assay [5], 13.3%; in assay [6], 49.6%.
On to `O=C(O)c1ccc2ncc(-c3ccccc3)nc2c1`, for which the growth inhibition in assay [1] was 5.3%; in assay [2], 11.7%; in assay [3] it was 2.35%; in assay [4], -31.1%; in assay [5] it was -7.4%; in assay [6], 16.4%.
As to `CN(C)/C=N/c1nc2ncn(CCOC(=O)c3ccccc3)c2c(=O)[nH]1`, the growth inhibition in assay [1] was -20.6%; in assay [2], -24.6%; in assay [3] it was 11.3%; in assay [4] it was 10.6%; in assay [5], -11.4%; in assay [6], -20.9%.
For the molecule `c1ccc(B2O[C@H]3CCCC[C@@H]3O2)cc1`, the growth inhibition was 2.15% in assay [1]; 13.9% in assay [2]; -1.3% in assay [3]; 12.8% in assay [4]; 1.25% in assay [5]; 21.4% in assay [6].
Regarding `O=[N+]([O-])c1cccc2ccc(N/N=C/c3ccccc3O)nc12`, the growth inhibition in assay [1] is 18.8%; in assay [2], -4.05%; in assay [3] it was 42.2%; in assay [4] it was 1.85%; in assay [5], 7.25%; in assay [6] it was 19.8%.
For `O=C(OCCN=c1c2ccccc2ccc2ccccc12)c1cc([N+](=O)[O-])cc([N+](=O)[O-])c1`, the growth inhibition in assay [1] was 13.1%; in assay [2], 4.75%; in assay [3], 34.3%; in assay [4] it was 21%; in assay [5], 13.6%; in assay [6], 39.8%.
